From paper PMC5540273 (PLoS ONE, 2017)

How the values were obtained:
Conditions in all cases: concentration: 1 μM,replicates: in singlicate; n = 1
[1] = test system: PIK3C2G
[2] = test system: PIK3CA
[3] = test system: PIK3CB
[4] = test system: PIK3CD
[5] = test system: PIK3CG
[6] = test system: T1, PIK4CB
T1 construct: gene PI4KB

[7] = test system: PIKFYVE
[8] = test system: PIM1
[9] = test system: PIM2
[10] = test system: PIM3
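Note: KINOMEscan kinase panel screen.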

| Structure (SMILES) | %Inh [1] | %Inh [2] | %Inh [3] | %Inh [4] | %Inh [5] | %Inh [6] | %Inh [7] | %Inh [8] | %Inh [9] | %Inh [10] |
| --- | --- | --- | --- | --- | --- | --- | --- | --- | --- | --- |
| COc1cc2c(Nc3ccc(NC(=O)c4ccccc4)cc3)ncnc2cc1OCCCN1CCOCC1 [GSK301329] | 0% | 0% | 0% | 0% | 0% | 0% | 0% | 0% | 0% | 0% |
| Cc1ccc2c(-c3ccnc(Nc4ccc(C(F)(F)F)cc4)n3)cnn2n1 [GW819776] | 0% | 2% | 0% | 0% | 48% | 33% | 23% | 10% | 0% | 0% |
| CN(c1ccc2c(c1)nc(NCc1ccc(F)cc1)n2C)c1ccnc(Nc2ccc(CS(C)(=O)=O)cc2)n1.Cl [GW813244] | 0% | 27% | 0% | 0% | 0% | 0% | 0% | 18% | 49% | 15% |
| Cc1ccn2nc(-c3ccc(F)cc3)c(-c3ccncc3)c2c1.Cl [GW457859] | 20% | 0% | 0% | 1% | 1% | 0% | 54% | 16% | 0% | 0% |
| CS(=O)c1ccc(-c2coc3ccc(-c4n[nH]c(=O)o4)cc23)cc1 (stereo not shown) | 49% | 46% | 41% | 35% | 78% | 43% | 64% | 87% | 82% | 84% |
| COC(=O)Nc1nc2cc(Oc3ccc(NC(=O)Nc4cc(C(F)(F)F)ccc4Cl)cc3)ccc2[nH]1.Cl [GW697465] | 0% | 0% | 16% | 4% | 0% | 0% | 20% | 30% | 0% | 22% |
| Nc1nccc(-c2ccc3c(N)n[nH]c3c2)n1 [GSK1034945] | 0% | 5% | 0% | 3% | 2% | 0% | 0% | 9% | 0% | 7% |
| Cl.Cl.NC[C@H](CC1CCCCC1)NC(=O)c1ccc(-c2ccnc3[nH]ccc23)s1 [GSK1581428] | 0% | 0% | 0% | 0% | 0% | 0% | 0% | 0% | 0% | 0% |
| Cl.Nc1n[nH]c2cc(-c3ccccn3)ccc12 [GSK2189892] | 0% | 0% | 0% | 0% | 0% | 0% | 0% | 0% | 0% | 0% |
| CNC(=O)c1ccccc1Nc1nc(Nc2cccc(CS(C)(=O)=O)c2)ncc1C.O=CO [GSK1520489] | 0% | 0% | 0% | 0% | 20% | 12% | 0% | 18% | 0% | 0% |
| CCNCC(Cc1ccccc1)NC(=O)c1cc(Br)c(-c2ccnc3[nH]ccc23)s1.Cl.Cl (stereo not shown) [GSK1383280] | 0% | 0% | 0% | 0% | 0% | 12% | 0% | 22% | 0% | 5% |
| Cn1ccc2ncnc(Oc3ccc(NC(=O)Nc4cc(C(C)(C)C)on4)c(Cl)c3)c21 | 48% | 5% | 8% | 12% | 4% | 0% | 19% | 1% | 0% | 11% |
| Cn1ccc2ncnc(Oc3ccc(NC(=O)Nc4ccnc(C(F)(F)F)c4)c(Cl)c3)c21 | 13% | 0% | 0% | 0% | 0% | 0% | 7% | 5% | 3% | 0% |
| Cn1ccc2ncnc(Oc3ccc(NC(=O)Nc4cccc(C(F)(F)F)c4)c(Cl)c3)c21 | 5% | 0% | 19% | 0% | 0% | 0% | 29% | 12% | 1% | 15% |
| CCn1c(-c2nonc2N)nc2cncc(Br)c21 [SB-738004] | 12% | 0% | 21% | 34% | 11% | 5% | 39% | 89% | 0% | 62% |
| O=C(Nc1cccc(C(F)(F)F)c1)c1cccc(Oc2ccc3nccn3n2)c1 | 13% | 98.1% | 0% | 17% | 94.2% | 39% | 0% | 0% | 7% | 0% |
| C[C@@H]1CCN(C(=O)N2CCCC2)C[C@@H]1N(C)c1ncnc2[nH]ccc12 | 0% | 2% | 26% | 2% | 14% | 7% | 3% | 0% | 0% | 0% |

| Structure (SMILES) | %Inh [1] | %Inh [2] | %Inh [3] | %Inh [4] | %Inh [5] | %Inh [6] | %Inh [7] | %Inh [8] | %Inh [9] | %Inh [10] |
| --- | --- | --- | --- | --- | --- | --- | --- | --- | --- | --- |
| NC(=O)Nc1sc(-c2ccc(F)cc2)cc1C(N)=O [GW789449] | 19% | 0% | 0% | 30% | 1% | 18% | 22% | 0% | 0% | 0% |
| CCn1c(-c2nonc2N)nc2cncc(CNC3CCNCC3)c21.Cl [SB-747651] | 0% | 0% | 0% | 2% | 0% | 15% | 0% | 93.4% | 81% | 80% |
| Cc1ccc(CC(=O)N2CCc3cc(-c4cn(C)c5ncnc(N)c45)ccc32)cc1 [GSK2634758] | 4% | 0% | 0% | 36% | 0% | 0% | 1% | 0% | 0% | 0% |
| CN1CCN(CCCNc2nccc(-c3c(-c4ccc(F)cc4)nn4cc(C(N)=O)ccc34)n2)CC1 [GW622475] | 0% | 0% | 0% | 0% | 0% | 0% | 94.2% | 25% | 0% | 8% |
| COc1cccc(C2=C(Nc3cccc(Cl)c3)C(=O)NC2=O)c1 [SB-341556] | 0% | 1% | 0% | 0% | 0% | 10% | 0% | 9% | 0% | 0% |
| Cl.c1ccc(Oc2ccc(Nc3ccnc4cc(-c5ccc(CN6CCNCC6)o5)ccc34)cc2)nc1 [GW567142] | 0% | 0% | 0% | 0% | 10% | 0% | 0% | 0% | 0% | 2% |
| Cn1cc(-c2cccc3c(N)c(C(N)=O)nnc23)cn1 | 26% | 0% | 0% | 20% | 18% | 16% | 0% | 0% | 0% | 0% |
| O=C(NCC1CC1)c1ccc(-c2cc(C(=O)NC3CC3)ccc2F)cc1 [GW810445] | 0% | 0% | 0% | 0% | 0% | 0% | 6% | 9% | 0% | 0% |
| CC(=O)Nc1nc2cnc(Nc3cc(NC(=O)c4cccc(CC(C)(C)C#N)c4)ccc3C)nc2s1 | 60% | 11% | 66% | 54% | 8% | 27% | 0% | 16% | 8% | 22% |
| CCCC(=O)Nc1n[nH]c2ncccc12 [SB-601436] | 0% | 0% | 0% | 0% | 7% | 12% | 0% | 0% | 0% | 0% |
| CN1CCN(CCNc2nc3cc(Oc4ccc(NC(=O)Nc5cc(C(F)(F)F)ccc5F)cc4)ccc3[nH]2)CC1.Cl.Cl [GW768504] | 0% | 0% | 0% | 0% | 0% | 0% | 0% | 10% | 2% | 0% |
| CC(=O)Nc1ccc(-c2cc3ncnc(SCC(=O)O)c3s2)cc1 | 0% | 0% | 26% | 5% | 1% | 0% | 38% | 10% | 48% | 22% |
| Cc1cccc2c(-c3ccncc3)c(-c3ccc(F)cc3)nn12.Cl [GW461487] | 0% | 0% | 0% | 0% | 0% | 0% | 0% | 18% | 0% | 0% |
| c1ccc(Oc2ccc(Nc3ccnc4ccc(-c5ccccn5)cc34)cc2)cc1 [GW407034] | 0% | 0% | 27% | 0% | 0% | 0% | 0% | 9% | 0% | 0% |
| O=C(NOCC1CC1)c1cc(Br)c(F)c(F)c1Nc1ccc(I)cc1Cl | 0% | 0% | 0% | 0% | 0% | 0% | 41% | 0% | 9% | 1% |
| CCOC(=O)N1CCC(n2cnc(-c3ccc(F)cc3)c2-c2ccnc(N)n2)CC1 [SB-219952] | 69% | 15% | 0% | 16% | 64% | 59% | 37% | 9% | 0% | 1% |
| C[C@@H]1CNc2c(sc3ccc4nc(-c5ccncc5)ccc4c23)C(=O)N1 | 2% | 0% | 0% | 0% | 0% | 0% | 52% | 44% | 69% | 93.1% |
